PubChem BioAssay AID485313 (National Center for Advancing Translational Sciences (NCATS), 2010)
The whole screen tested about 320,000 compounds, of which about 7,600 (2.4%) were called active. Entries that show only a call come without a potency. Roughly 3% stayed inconclusive and do not appear here. The call rests on the fitted dose curve; in most records, active means well fitted activation curve with a large enough effect; inconclusive means small, poorly fitted or top-dose-only effect; inactive means no such curve, though single readings can be large or run the other way. The sample as a whole holds a higher share of actives than the screen did.
Potency means the concentration at half of the fitted maximal effect.

Assay: qHTS Assay for NPC1 Promoter Activators; further: nearly all actives have a fitted effect of over 60% in size;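 on activation: reporter is driven by a mutant NPC1 promoter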
Settings: Huh7 NPC1 promoter luciferase reporter, 24 h; series mostly up to 9.22 µM
How it was run: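 NPC1 promoter–luciferase Huh7 cells; 24 h compound; luminescence.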
In the case of `CC(NC(=O)Nc1ccc2c(c1)OCO2)c1ccncc1` (centres undefined), the Potency is reported as “inactive”. With `Cc1c(NC(=O)c2cc(-c3ccc(Br)cc3)on2)c(=O)n(-c2ccccc2)n1C` the Potency was “inactive”. In the case of `CCC(=O)c1ccc(OCC(=O)N(CC)CC2COc3ccccc3O2)cc1` (centres undefined), the Potency is reported as “inactive”. For `Cc1ccc(S(=O)(=O)N(CC(=O)Nc2cccc([N+](=O)[O-])c2)Cc2ccc(Cl)cc2)cc1`, the Potency was “inactive”. In the case of `COCCNC(=O)c1ccc2nc(Cc3ccc(OC)c(OC)c3)oc2c1`, the Potency is reported as “inactive”. In the case of `CCOc1ccc(OCc2cccc(C(=O)N(CC)CC)c2)cc1`, the Potency is reported as 251 nM (active). With `CCC(=O)Nc1ccc2c(c1)nc(CCN1CCN(c3ccccn3)CC1)n2C` the Potency was “inactive”. For `COc1ccc(S(=O)(=O)N2CCOCC2)cc1NC(=O)c1ccc(OCC(C)C)c(OC)c1`, the Potency was “inactive”. For `CCN(CC)C(=O)c1sc2nc(-c3ccccc3)ccc2c1N`, the Potency was 1580 nM (active). With `CC(C)CC(=O)NC(=S)NCc1ccccc1` the Potency was “inactive”. For `COc1ccc(-c2cc(C(F)(F)F)nc(NCc3cccnc3)n2)cc1`, the Potency was “inactive”. For `CN(C(=O)CSc1nnc(-c2n[nH]c3ccccc23)o1)c1ccccc1`, the Potency was “inactive”. With `Cc1ccc(-c2csc(-c3c[nH]c4ccccc34)n2)cc1` the Potency was 1000 nM (active). For `Cc1cccc(NC(=O)COc2ccc(Br)cc2C)n1`, the Potency was 2820 nM (active). In the case of `CCCn1c(CCNc2nc(-c3ccc(OC)cc3)cs2)nc2ccccc21`, the Potency is reported as “inactive”. For `Nc1nc(SCC(=O)Nc2ccc(Cl)c([N+](=O)[O-])c2)n[nH]1`, the Potency was “inactive”. With `O=C(O[C@@H]1[C@H](Cc2ccccc2)NS(=O)(=O)[C@H]2C[C@@H]3C=C[C@]12O3)c1ccccc1Br` the Potency was “inactive”. In the case of `O=C(Nc1nnc(SCc2ccc(Cl)cc2Cl)s1)C1COc2ccccc2O1` (centres undefined), the Potency is reported as “inactive”. In the case of `CC(=O)Nc1ccc(-c2csc(NC=C3C(=O)OC(C)(C)OC3=O)n2)cc1`, the Potency is reported as “inactive”. For `Cc1ccc(NC(=O)O/N=C/c2cccc([N+](=O)[O-])c2)cc1`, the Potency was “inactive”. With `Nc1ncnc2c1c(I)cn2[C@@H]1C[C@H](N)[C@@H](O)[C@H]1O` the Potency was “inactive”. In the case of `CCN(c1ccccc1)S(=O)(=O)c1ccc(OCC(=O)N2CCCC2)cc1`, the Potency is reported as “inactive”. For `COC(=O)Cc1ccc(OCC(=O)NC2CCCC2)cc1`, the Potency was “inactive”. In the case of `Cc1[nH][nH]c(=O)c1N=Nc1ccccc1`, the Potency is reported as “inactive”. In the case of `O=C(Nc1ccc(NC(=O)c2cccs2)cn1)c1ccco1`, the Potency is reported as 316 nM (active). For `O=[N+]([O-])c1cc(S(=O)(=O)NCCc2ccccn2)ccc1Cl`, the Potency was “inactive”. For `CC(C)C(=O)Nc1ccc2oc(=O)ccc2c1`, the Potency was “inactive”. For `O=C(O)c1ccccc1N=N/C(=N/Nc1cc(S(=O)(=O)O)ccc1O)c1ccccc1`, the Potency was “inactive”. In the case of `COc1ccc(CS(=O)/C(Cl)=C(/Cl)C(=O)Nc2ccc(OC)nc2)cc1` (centres undefined), the Potency is reported as “inactive”. In the case of `COc1ccccc1C(=O)NC(CCSC)C(=O)N1CCN(C(C)=O)CC1` (centres undefined), the Potency is reported as “inactive”. In the case of `O=C(Nc1ccccc1)c1ccc(NC(=O)c2cccs2)cc1`, the Potency is reported as “inactive”. In the case of `Cc1c(C=O)n(C)n(-c2ccccc2)c1=O`, the Potency is reported as “inactive”. In the case of `Cc1ccnc(NC(=O)c2ccc(NC(=O)c3ccco3)cc2)c1`, the Potency is reported as 3980 nM (active). In the case of `Nc1ncc(-c2cc3ccccc3oc2=O)s1`, the Potency is reported as 2510 nM (active). In the case of `O=C(/C=C\c1ccc2c(c1)OCO2)NC1(C(=O)Nc2ccc3c(c2)OCCO3)CCCCC1`, the Potency is reported as “inactive”. For `CC(=O)Nc1cccc(Nc2nc(-c3cccs3)nc3ccccc23)c1`, the Potency was “inactive”. In the case of `Cc1ccccc1OCCC(=O)OCC(=O)NCCc1ccc(S(N)(=O)=O)cc1`, the Potency is reported as “inactive”. For `O=C(Nc1ccc(Br)cn1)c1ccc([N+](=O)[O-])o1`, the Potency was “inactive”. In the case of `COc1ccccc1C(=O)NCCC(=O)NC1=NCCS1`, the Potency is reported as “inactive”. For `COc1ccc(C2Nc3ccccc3C(=O)N2c2ccc(F)cc2)cc1Cn1nnc2ccccc21` (centres undefined), the Potency was “inactive”. In the case of `O=C(CNc1ccccc1N1CCCC1=O)Nc1cc(Cl)ccc1-n1cncn1`, the Potency is reported as “inactive”. In the case of `O=C(Nc1ccccc1N1CCOCC1)c1csc2c1CCCC2`, the Potency is reported as “inactive”. In the case of `CN(c1ccccc1)S(=O)(=O)c1cccc(NC(=O)Cc2ccc(Cl)cc2)c1`, the Potency is reported as “inactive”. With `COc1ccc(-c2csc(Cc3nc(O)cs3)n2)cc1` the Potency was 3550 nM (active). For `Cc1ccc(OC(=O)c2c(C)nn(-c3ccccc3)c2C)cc1`, the Potency was 2820 nM (active). In the case of `O=C(Nc1ccncc1)c1ccc([N+](=O)[O-])cc1Cl`, the Potency is reported as “inactive”. In the case of `C=CCNc1cnn(-c2ccc(C)cc2)c(=O)c1Cl`, the Potency is reported as 2820 nM (active). For `O=C(Nc1ccc(NC(=O)c2ccco2)c(Cl)c1)c1cccc([N+](=O)[O-])c1`, the Potency was “inactive”. With `CC(OC(=O)c1cc2ccccc2o1)C(=O)Nc1ccc(N2CCOCC2)cc1` (centres undefined) the Potency was “inactive”. With `O=C(COC(=O)CNC(=O)C1CCCCC1)NCc1ccccc1` the Potency was “inactive”. For `O=C(c1ccc2nc(N3CCOCC3)sc2c1)N1CCN(c2ccc(Cl)cc2)CC1`, the Potency was “inactive”. With `CCCCCCCCC(=O)NCCOc1ccccc1` the Potency was “inactive”. With `CCCn1c(NC(=O)C23CC4CC(CC(O)(C4)C2)C3)nc2ccccc21` the Potency was “inactive”. With `O=C1COc2ccc(C(=O)CSc3ccc(Br)cc3)cc2N1` the Potency was “inactive”. With `Nc1ccc(Nc2cc(O)c3ncccc3c2)cc1` the Potency was “inactive”. In the case of `O=C(Nc1cccc(C(=O)NC2CC2)c1)c1ccc(F)c(S(=O)(=O)N2CCOCC2)c1`, the Potency is reported as “inactive”. For `CC(NC(=O)CN(C)S(=O)(=O)c1ccc(F)cc1)C1CC2CCC1C2` (centres undefined), the Potency was “inactive”. In the case of `CCc1ccccc1NC(=O)CN(C)C(=O)c1cc(C2CC2)nn1-c1ccccc1`, the Potency is reported as “inactive”. With `COc1ccc(S(=O)(=O)Nc2cc(C)on2)cc1NC(C)=O` the Potency was “inactive”. With `Cc1ccc(OCCOc2cccc(/C=N/NC(N)=O)c2)cc1` the Potency was 2820 nM (active). For `CCCc1nc2ccccc2c(=O)n1/N=C/c1ccc(O)c(O)c1`, the Potency was “inactive”. For `O=C(NCCc1cccc(F)c1)C1CCCN(c2nc3ccccc3s2)C1` (centres undefined), the Potency was “inactive”. In the case of `CC(C(=O)N(C)CC(=O)Nc1ccccc1C(F)(F)F)N1C(=O)c2ccccc2C1=O` (centres undefined), the Potency is reported as “inactive”. In the case of `Nc1ncc(CN2CCCC(C(=O)Nc3ccc(-c4ccco4)cc3)C2)cn1` (centres undefined), the Potency is reported as “inactive”. With `O=C(NC(=S)NC1CCCCC1)c1ccc(Cl)cc1` the Potency was “inactive”. With `Cc1cccc(C)c1NC(=O)COC(=O)c1c(C)nn(-c2ccccc2)c1C` the Potency was “inactive”. For `Cc1cccc(-n2ncc3c(N4CCc5ccccc54)ncnc32)c1`, the Potency was 1580 nM (active). With `N#Cc1c(NC(=O)C2CCCO2)sc2c1CCCCC2` (centres undefined) the Potency was 3550 nM (active). With `CCn1nc(C(=O)Nc2ccc(N3CCOCC3)cc2)c2ccccc2c1=O` the Potency was “inactive”. For `COc1ccccc1C(=O)NCC(=O)OCC(=O)Nc1nnc(-c2ccccc2)o1`, the Potency was “inactive”. In the case of `O=C(CCN1c2ccccc2Sc2ccccc21)Nc1ccccc1`, the Potency is reported as “inactive”. For `Cc1cccc(C(=O)NC(=S)N2CCN(c3ccc([N+](=O)[O-])cc3)CC2)c1`, the Potency was “inactive”. For `O=C(CN1CCN(c2ccc(Cl)cc2)CC1)N1CCCC1`, the Potency was “inactive”. With `Cc1ccc2nc(-c3ccc(Br)cc3)cn2c1` the Potency was 398 nM (active). With `COc1ccc(CNC(=O)CN2C(=O)NC3(CCCc4sccc43)C2=O)cc1` (centres undefined) the Potency was “inactive”. For `Cc1cccc(C)c1NC(=O)CSc1nc2c([nH]1)c(=O)n(C)c(=O)n2C`, the Potency was “inactive”. With `Cc1noc(C)c1/C=N/Nc1ccc2ccccc2n1` the Potency was 2820 nM (active). For `COc1cccc(/C=C2\C=C(c3ccc(C)cc3)OC2=O)c1OC(C)=O`, the Potency was “inactive”. With `Cc1nc(N2CCCCC2)sc1C=O` the Potency was “inactive”. For `O=C(OCC(=O)N1CCOCC1)c1ccc2ccccc2c1`, the Potency was “inactive”. In the case of `CCOc1ccc(C(=O)CCC(=O)NC2=NCCS2)cc1`, the Potency is reported as “inactive”. For `Cc1csc(NC(=O)C2CCN(S(=O)(=O)c3ccccc3)CC2)n1`, the Potency was “inactive”. With `Cc1ccc(NC(=O)Cc2nc(COC(=O)C(C)NS(=O)(=O)c3ccc(C)cc3)cs2)cc1` (centres undefined) the Potency was “inactive”. With `Cc1ccc(NC(=O)Nc2ccccc2)c(Br)c1` the Potency was 3550 nM (active). For `CC(C)(C)n1ncc2c(=O)n(Cc3c(Cl)cccc3Br)cnc21`, the Potency was “inactive”. With `O=C(CSc1nnc(Nc2ccccc2)s1)Nc1cccnc1Cl` the Potency was “inactive”. With `O=[N+]([O-])c1cc(Br)c(O)c(/C=N/Nc2nc3ccccc3s2)c1` the Potency was “inactive”. In the case of `Cc1cccc(NC(=O)/C=C/c2ccc3c(c2)OCO3)n1`, the Potency is reported as 1410 nM (active). With `O=C(O)c1ccc(N/N=C/c2cn(-c3ccccc3)nc2-c2cccs2)cc1` the Potency was 1260 nM (active). For `CC(C(=O)Nc1ccc(S(=O)(=O)N2CCCC2)cc1)N(C)Cc1ccc(F)cc1` (centres undefined), the Potency was “inactive”. With `CCOC(=O)CSc1nnc(NC(=O)c2cccc(S(=O)(=O)N3CCCC3)c2)s1` the Potency was “inactive”. For `CCN(CC(=O)NCCc1ccccc1)S(=O)(=O)c1ccc(C)cc1`, the Potency was “inactive”. In the case of `Cc1cccc(C(=O)NCC(=O)OCC(=O)N(C)CC(=O)Nc2ccccc2Cl)c1`, the Potency is reported as “inactive”. With `C/C(CC(=O)Nc1cccc(F)c1)=N\NC(=O)C(=O)NC1CCCCC1` the Potency was “inactive”. In the case of `Cc1cc(C)cc(NC(=O)c2cccc(NC(=O)C3C4CC5OC(=O)C3C5C4)c2)c1` (centres undefined), the Potency is reported as “inactive”. In the case of `Cc1ccc2c(c1)C1CN(C)CCC1N2S(=O)(=O)c1cccc(F)c1` (centres undefined), the Potency is reported as “inactive”. In the case of `CN1C(=O)/C(=C/C=C2\SCCN2C)OC1=S`, the Potency is reported as 3980 nM (active). With `COc1ccccc1-c1nn(Cc2ccccc2)cc1C(=O)N1CCN(c2ncccn2)CC1` the Potency was “inactive”. In the case of `O=S(=O)(c1ccccc1)N(Cc1cccc(F)c1)c1ccccc1`, the Potency is reported as “inactive”. For `O=C(NCC1CCC(C(=O)O)CC1)OCc1ccccc1` (centres undefined), the Potency was “inactive”. For `CCCCSc1nnc(-c2ccc(NC(=O)CC)cc2)n1C`, the Potency was “inactive”. In the case of `CCSc1ccccc1C(=O)Nc1ccc2c(c1)OCO2`, the Potency is reported as “inactive”. With `Clc1ccc(-n2nnnc2-c2cnc(-c3ccccn3)nc2-c2cccs2)cc1` the Potency was “inactive”. In the case of `COc1ccc(C[C@H](C(=O)O)N2C(=O)c3ccc(C(=O)O)cc3C2=O)cc1`, the Potency is reported as “inactive”. For `NS(=O)(=O)c1ccc2nc(NC(=O)C3=COCCO3)sc2c1`, the Potency was 1780 nM (active). In the case of `Cn1c(CCN2CCCCCC2)nc2cc(NC(=O)Nc3ccccc3)ccc21`, the Potency is reported as 4470 nM (active). In the case of `O=S(=O)(c1cccc(S(=O)(=O)N2CCC(n3nnc4ccccc43)CC2)c1)N1CCCCC1`, the Potency is reported as “inactive”. With `O=C(Nc1ccccc1)c1ccc2c(c1)OCO2` the Potency was 2820 nM (active). In the case of `Cc1ccc(C(=O)CN2C(=O)NC3(CCOc4ccccc43)C2=O)s1` (centres undefined), the Potency is reported as “inactive”.
